This passage reports luciferase reporter transactivation results from the supplement of paper PMC11402862.

The experiment has as its target FXR LBD (GAL4 fusion) (UniProt Q96RI1). As to the kind of experiment: luciferase reporter transactivation, fold of solvent control; higher = stronger receptor activation. Conditions: HEK293T, exposure time: 24 h. The protocol:
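HEK293T cells were transiently transfected with a GAL4-DBD fused to the ligand-binding domain of a human nuclear receptor (PPARα, PPARγ, PPARδ, FXR, LXRα, PXR, RARα or CAR), the GAL4-(UAS)5-TK firefly luciferase reporter and a Renilla luciferase normalisation plasmid. Cells were exposed to compound for 24 h in 0.5% DMSO. Firefly/Renilla luciferase was expressed as fold of the solvent control (=1). Values are the mean of 2-3 biological replicates; receptor agonists were used as positive controls.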

Sequence of FXR LBD (GAL4 fusion) (Q96RI1 whole entry, looked up, the tested form may be a part): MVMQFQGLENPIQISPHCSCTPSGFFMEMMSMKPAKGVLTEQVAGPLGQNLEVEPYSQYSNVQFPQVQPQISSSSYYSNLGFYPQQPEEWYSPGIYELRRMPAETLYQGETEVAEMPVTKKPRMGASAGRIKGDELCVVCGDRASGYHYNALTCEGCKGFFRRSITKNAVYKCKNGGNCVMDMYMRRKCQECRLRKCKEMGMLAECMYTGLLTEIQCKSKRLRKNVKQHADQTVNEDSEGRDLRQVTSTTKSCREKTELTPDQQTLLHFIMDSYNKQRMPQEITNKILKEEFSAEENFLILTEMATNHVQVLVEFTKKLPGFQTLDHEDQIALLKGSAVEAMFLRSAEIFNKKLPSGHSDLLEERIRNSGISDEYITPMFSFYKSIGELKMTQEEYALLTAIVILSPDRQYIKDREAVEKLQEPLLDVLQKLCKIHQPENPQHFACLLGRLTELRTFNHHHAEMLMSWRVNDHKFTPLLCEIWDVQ

Take `O=C(O)C(F)(F)C(F)(F)F` [perfluoropropanoic acid]: the luciferase reporter transactivation runs as follows: (concentration: 1 µM) 1.54; (concentration: 5 µM) 1.63; (concentration: 10 µM) 1.39; (concentration: 25 µM) 0.693; (concentration: 50 µM) 1.46; (concentration: 100 µM) 1.43. The compound further showed a luciferase reporter transactivation (concentration: 250 µM) of 1.27 and a luciferase reporter transactivation (concentration: 500 µM) of 1.62.
`NS(=O)(=O)C(F)(F)C(F)(F)C(F)(F)C(F)(F)C(F)(F)C(F)(F)C(F)(F)C(F)(F)F` [perfluorooctane sulfonamide] displayed a luciferase reporter transactivation (concentration: 1 µM) of 0.705; a luciferase reporter transactivation (concentration: 2.5 µM) of 0.788; a luciferase reporter transactivation (concentration: 5 µM) of 1.1; a luciferase reporter transactivation (concentration: 10 µM) of 0.752; a luciferase reporter transactivation (concentration: 100 µM) of 1.01.
